The campaign covered roughly 6,200 compounds. About 2,900 (47%) were called active. Rule as the data show it: active = inhibition above about 50%; inactive = the rest. So high a share suggests a set chosen from earlier hits. This is one part of the list.
Assay: Mycobacterium tuberculosis growth inhibition, primary screen (AID 1259343)
Details: inhibition: at 10 µM, hits give high values; outcome: 10 uM

Row | Compound | inhibition
1 | CCc1nnc(CNc2ccc3c(c2)OC(F)(F)O3)o1 | 32.3% (inactive)
2 | CS(=O)c1ccccc1C(=O)OCc1c(Cl)cccc1Cl (configuration not stated) | 30.8% (inactive)
3 | Cc1ccc(CNc2nc3c(s2)CCCC3)cc1 | 74% (active)
4 | NC(=O)c1cccc(COc2cc(Cl)cc(Cl)c2)c1 | 49.7% (inactive)
5 | NC1=NC(c2ccc(-c3ccccc3)cc2)n2c(nc3ccccc32)N1 (configuration not stated) | 26.9% (inactive)
6 | Cc1cc(C(=O)N2CC=C(c3ccc(O)cc3)CC2)c(C)o1 | 15.5% (inactive)
7 | Cc1nc(-n2nc(-c3ccco3)cc2NC(=O)C2CC2)[nH]c(=O)c1C | 99.8% (active)
8 | CC(=O)Nc1ccc(OCc2ccc(Br)cc2F)cc1 | 62.5% (active)
9 | CC(NC(=O)c1scnc1Cl)c1ccccc1 (configuration not stated) | 8.26% (inactive)
10 | C=CCn1c(SCCC#N)nc2sc3c(c2c1=O)CCCC3 | 80.7% (active)
11 | Cc1c(C(=O)NCc2ccc(Cl)c(Cl)c2)sc(=O)n1CCc1ccccc1 | 35.6% (inactive)
12 | CC(C)CSc1nnc(-c2cccc([N+](=O)[O-])c2)o1 | 97.8% (active)
13 | Cc1nc(-n2nc(-c3ccco3)cc2NC(=O)COc2ccc(F)cc2)[nH]c(=O)c1C | 100% (active)
14 | O=C(Nc1cccc(-c2cccc(Cl)c2)c1)C1CCN(C(=O)C2CCCO2)CC1 (configuration not stated) | 9.39% (inactive)
15 | O=C(Cc1csc(COc2ccc(Cl)cc2)n1)NC12CC3CC(CC(C3)C1)C2 | 49.5% (inactive)
16 | Fc1ccccc1-c1nnc(-c2ccc3c(c2)OCO3)o1 | -0.93% (inactive)
17 | Nc1nc(COc2ccc(Cl)cc2Cl)cs1 | 87.6% (active)
18 | COc1ccc(OC)c2c1CN(C1CCCc3ccccc31)CC2O (configuration not stated) | 95.8% (active)
19 | CC(c1ccc(Cl)cc1)N(C)C(=O)c1ccc[nH]1 (configuration not stated) | -3.09% (inactive)
20 | CN(Cc1ccc(Cl)cc1)c1ccc2c(C3CC3)noc2n1 | 41.3% (inactive)
21 | NC(=O)C(c1ccc(F)cc1)N1CCOC(c2ccc(F)cc2)C1 (configuration not stated) | -5.29% (inactive)
22 | COc1ccc(N=C(Nc2ccc(OC)cc2)SC)cc1 | 74.3% (active)
23 | COC(=O)CCc1c(C)nn(-c2nc(C)cc(=O)[nH]2)c1C | 43.3% (inactive)
24 | CC(C)Cn1c(CN(C)Cc2ncc[nH]2)nc2ccccc21 | 29.8% (inactive)
25 | NCCOc1ccc(C23CC4CC(CC(C4)C2)C3)cc1 | -5.79% (inactive)
26 | CCNC(=S)n1ncc(C(=O)OCC)c1N | -17% (inactive)

Row | Compound | inhibition
27 | Cc1ccc(Nc2nc(C)c([N+](=O)[O-])c(N3CCOCC3)n2)c(C)c1 | 2.59% (inactive)
28 | CCOc1ccc(Oc2ccc(S(=O)(=O)NC(C)CC#N)cc2)cc1 (configuration not stated) | 39.1% (inactive)
29 | Cc1cccc(Nc2ccc(NCCNS(=O)(=O)c3ccc(F)cc3)nn2)n1 | 30.2% (inactive)
30 | O=C1c2ccccc2S(=O)(=O)N1c1cccc(Cl)c1 | inactive
31 | S=c1[nH]nc(SCc2cccs2)s1 | 99.3% (active)
32 | O=S1(=O)CCC(=NNc2ccc(Cl)cc2)c2cc(F)ccc21 | 45% (inactive)
33 | COc1cccc(OC)c1OCCCOc1ccc(C)cc1Cl | 47.8% (inactive)
34 | CC(C)c1ncc(CN2CCCC(CCc3cccc(C(F)(F)F)c3)C2)cn1 (configuration not stated) | 93.2% (active)
35 | OCC(O)Cn1c2ccc(Br)cc2c2cc(Br)cc(Br)c21 (configuration not stated) | 17.8% (inactive)
36 | C=CCN=c1scc(-c2ccc(C)cc2)n1N=Cc1ccc(F)cc1 | -4.92% (inactive)
37 | Cc1c(Br)c(Nc2ccc(Cl)cc2)nn1C | -14.8% (inactive)
38 | Cc1sc(NC(=O)c2ccc3c(c2)CC(C)N3S(C)(=O)=O)nc1-c1ccc(F)cc1 (configuration not stated) | 44.9% (inactive)
39 | O=C(Nc1nc(OCC(F)(F)F)cnc1-c1ccc(Cl)cc1Cl)c1ccco1 | 64.5% (active)
40 | Cn1c(=NN=C2CCCc3ccccc32)sc2ccccc21 | 85.9% (active)
41 | Cn1nnc2c(Nc3ccc(Nc4ccccc4)cc3)ncnc21 | 9.73% (inactive)
42 | Cc1csc2nc(O)c(C(=O)NCc3ccc(F)cc3)c(=O)n12 | 74.4% (active)
43 | COc1ccc(-c2c(C)nn3c(NCCc4ccccc4)cc(C)nc23)cc1OC | 65.5% (active)
44 | CC(NC(=O)c1cccs1)C12CC3CC(CC(C3)C1)C2 (configuration not stated) | 67.3% (active)
45 | CN=c1scc(C)n1N=Cc1cc(Br)c(O)c(Br)c1 | -24.1% (inactive)
46 | CCc1c(C)nc2c(O)cccn2c1=O | 92.4% (active)
47 | O=C(C=Cc1cccs1)N1CCN(Cc2nc3ccccc3s2)CC1 | 67.3% (active)
48 | C=CCn1c(=S)[nH]c2sc3c(c2c1=O)CCC(C)C3 (configuration not stated) | 8.34% (inactive)
49 | Cn1cnnc1SCC(=O)Nc1ccc2c(c1)OC(F)(F)O2 | 16.7% (inactive)
50 | CCCc1sc(C(=O)Nc2nccs2)cc1CC | 80.5% (active)
51 | CC(C)(C)c1ccc(-c2n[nH]c(=S)o2)cc1 | 25.8% (inactive)
52 | COc1ccccc1CN(Cc1cccc(C(F)(F)F)c1)Cc1nc(C(=O)O)co1 | 9.16% (inactive)
